The record followed here is the supplement of paper PMC13380429.

The assay deals with Vero E6 infected with SARS-CoV-2. Put plainly: morphology score (similarity to uninfected cells); higher = more like uninfected cells. The following applies: 24 h.
The compound `Cc1nc2ccc(NC(=O)Nc3ccnc4cccnc34)cc2o1` (10 µM) yielded a morphology score of 0.053.

`CC(=O)Oc1ccccc1C(=O)Oc1ccccc1C(=O)O` [acetylsalicylsalicylic-acid] (10 µM) displayed a morphology score of 0.0259.

On to `CCCn1c(=O)[nH]c(=O)c2nc[nH]c21` [enprofylline] (10 µM), for which the morphology score was determined as 0.188.

With `O=C(Cc1ccccc1)Nc1nc2ccc(Cl)cc2c2nc(-c3ccco3)nn12` (10 µM), the morphology score is -0.00361.

Compound `CCn1cc(C(=O)O)c(=O)c2cc3c(cc21)OCO3` [oxolinic-acid] (10 µM) registered a morphology score of 0.162.

Turning to `CN(C)CCC(c1ccccc1)c1ccccn1` (configuration not stated) [pheniramine] (10 µM), the morphology score is -0.131.

`O=C(CCCN1CCC(O)(c2ccc(Br)cc2)CC1)c1ccc(F)cc1` [bromperidol] (10 µM) gave a morphology score of -0.0835.

In turn, `CCCCNc1c(C(=O)OCC)c(C)nc2c1cnn2CC` [tracazolate] (10 µM) registered a morphology score of 0.174.

The compound `NC(=O)c1ccc(F)c2c1C[C@@H](N(C1CCC1)C1CCC1)CO2` [robalzotan] (10 µM) gave a morphology score of 0.00904.

Compound `Cc1cc(C)c(S(=O)(=O)n2cc(C)cc2C)c(C)c1` (10 µM) showed a morphology score of 0.0664.

`CC1CCN(C(c2ccc(F)cc2)c2ccc(C(C)C(=O)O)cc2-c2ccc(C(F)(F)F)cc2)CC1` (configuration not stated) (10 µM) had a morphology score of 0.0608.

With `O[C@@H]1CCCC[C@H]1N1CCC(c2ccccc2)CC1` (racemic) [vesamicol] (10 µM), the morphology score was found to be 0.23.

As for `CN1CC[C@@H](NC(=O)Nc2ccc(C#N)cc2)C[C@@H]1c1nc2ccccc2[nH]1` [glasdegib] (10 µM), the morphology score stood at 0.066.

`CCN(C(C)=O)c1cccc(-c2ccnc3c(C#N)cnn23)c1` (10 µM) showed a morphology score of 0.0588.

`Cc1c(O)c(=O)ccn1C` [deferiprone] (10 µM) returned a morphology score of -0.123.

`OC[C@H]1O[C@@H](n2cnc3c(N[C@H]4CCC[C@@H]4O)ncnc32)[C@H](O)[C@@H]1O` (10 µM) gave a morphology score of 0.227.

Compound `Cc1ccc(-c2ccc(C)cn2)nc1` [abametapir] (10 µM) had a morphology score of 0.0247.

Turning to `COc1ccc(N(C(=O)Oc2c(C)cccc2C)c2ccnc(Nc3ccc(N4CCN(C)CC4)cc3)n2)c(OC)c1` (10 µM), the morphology score stood at 0.0671.

`CC1(C)CC[C@]2(C(=O)O)CC[C@]3(C)C(=CC[C@@H]4[C@@]5(C)CC[C@H](O)C(C)(C)[C@@H]5CC[C@]43C)[C@@H]2C1` [oleanolic-acid] (10 µM): the morphology score was found to be 0.0528.

Consider `Nc1c2c(nc3c1CCC3)CCCC2` [ipidacrine] (10 µM), for which the morphology score was 0.22.

In turn, `COC(=O)/C=C/C(=O)OCCN1C(=O)CCC1=O` [diroximel-fumarate] (10 µM) returned a morphology score of 0.0691.

`COc1cc2nc(C3CC3)nc(N3CCN(c4ccccc4OC)CC3)c2cc1OC` (0.833333 µM) gave a morphology score of 0.157.

With `CCN(CC)CCCCNc1ncc2cc(-c3c(Cl)cccc3Cl)c(NC(=O)NC(C)(C)C)nc2n1` (0.833333 µM), the morphology score was found to be 0.085.

`COc1ccc(NS(=O)(=O)c2ccc(I)cc2)cc1N1CCN(C)CC1` (10 µM) yielded a morphology score of 0.195.

With `CN1C[C@@H]2CN(c3ccc(-c4ccccc4)nn3)C[C@@H]2C1` (10 µM), the morphology score is 0.149.

In turn, `O=C(O)Cn1nnc(-c2cc(N3CCC(Oc4cc(F)ccc4Br)CC3)no2)n1` (10 µM) displayed a morphology score of 0.00994.

The compound `C/C(=N\Nc1nnc2c(n1)[nH]c1c(C)cccc12)c1ccccn1` (10 µM) displayed a morphology score of 0.01.
